A selection: hits, their analogues and other compounds. The true share with any hit is near 9.6%.
Autophagy HCS: autophagy modulators in MEF cells, primary screen, imaging, high-content, MEF GFP-LC3; MEF GFP-LC3 puncta imaging; test concentration mostly 10 µM; calls only at 10 µM (by protocol); 190,000 compounds, 0.98% hits;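 active = percentage of spot-positive cells more than 3 SD above its plate mean, without a fluorescence outlier flag or 80% toxicity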;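 note: spot-positive cell cutoff set from DMSO-treated cells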
PTEN del growth: growth suppression of PTEN-null HCT116, primary screen, cell-based, CellTiter-Glo; 140,000 compounds, 1.2% hits; AID 827, 2007; viability, % at 10 µM; HCT116 PTEN-null viability, 60 h; hits give low values;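 active = viability at or below a set limit, 4 SD under the median of all tested compounds, cut at about 3.7% in these data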;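 note: PTEN knockout HCT116 line with beta catenin targeted HCT116 as companion control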
INS promoter inh: inhibitors of insulin promoter-driven GFP, primary screen, imaging, TRM-6 cells (human fetal islet line), eGFP reporter, cell count; reporter expression induced with tamoxifen; inhibition, % at 2 µM; 130,000 compounds, 0.9% hits; AID 1273, 2008;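 active = inhibition above the mean plus 3 SD, with well images judged a real hit on visual review, cut at about 60% in these data, passing the limit was not always enough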
bCat KO growth: primary screen for growth suppressors in beta-catenin knockout HCT116 cells (colon tumor, human); HCT116 beta-catenin knockout viability, CellTiter-Glo, 60 h; hits give low values; viability, % at 10 µM; 140,000 compounds, 1.5% hits; AID 818, 2007;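 active = viability at or under a set limit, the compound median less 4 SD, cut at about 6% in these data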;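 note: 0% = Hyamine 1622 control at 20 µM and 100% = untreated cell control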
Ins promoter up: insulin promoter activators in MIN6 cells, imaging, high-content screening, mouse beta cells; MIN6 insulin promoter-GFP reporter; hits give high values; z-score at 5 µM; 190,000 compounds, 0.3% hits;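 active = z-score above 3 at 5 µM with at least 500 cells counted in the well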
Lmaj promast: Leishmania major promastigote growth inhibition, primary screen; Leishmania major promastigotes, resazurin fluorescence viability; inhibition, % at 10 µM; 200,000 compounds, 9% hits; AID 1063, 2008; in the data active = inhibition above about 50%;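 note: promastigotes grown with compound for 44 hours at 28 °C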
* hit, by the source's call; i = inactive; x = no result given; + = active, no number.

SMILES | Autophagy HCS | PTEN del growth | INS promoter inh | bCat KO growth | Ins promoter up | Lmaj promast
CCOC(=O)c1cnc2ccc(OCC)cc2c1N(C)Cc1ccccc1 | i | 61.4 | 13.5 | 53.4 | -1.74 | 98.3*
COc1ccc(C(O)C(CN2CCOCC2)c2ccccc2)cc1F (stereo unspecified) | i | 100.9 | 34.5 | 99.2 | 0.44 | 86.4*
N/C(Cc1ccc([N+](=O)[O-])cc1)=N\OC(=O)COc1ccccc1Cl | i | 86.9 | 20.6 | 88.8 | 0.44 | -5.6
CCCC(=O)c1cc(F)c(N2CCN(CCC#N)CC2)cc1C | i | 70.8 | x | 65.7 | -0.07 | -4.5
C=CCSC(=S)Nc1c(C)n(C)n(-c2ccccc2)c1=O | i | x | x | x | 0.38 | -7.5
O=c1nc(Nc2ccccc2)oc2ccccc12 | x | x | x | x | -1.15 | x
Cc1ccc(S(=O)(=O)NCCSc2nnnn2-c2ccccc2)cc1 | i | 91.2 | -25.0 | 92.2 | -0.21 | 7.0
CCCn1nnc(NC(=O)c2cccc(OCc3ccccc3)c2)n1 | i | 86.1 | 42.9 | 102.2 | 0.91 | 52.2*
O=C(COC(=O)c1cncc(Br)c1)NCC1CCCO1 (stereo unspecified) | i | 108.0 | x | 94.6 | 0.13 | -4.5
CC1CC1C(=O)Nc1nc(-c2cccs2)c(-c2cccs2)s1 (stereo unspecified) | i | 63.5 | 17.9 | 64.5 | -0.39 | 61.5*
O=C1CCCN1CCCn1cnc2c([nH]c3ccc(F)cc32)c1=O | i | 103.0 | x | 103.6 | 1.1 | -6.0
c1ccc2c(c1)oc1c(Nc3ccc4c(c3)OCO4)ncnc12 | i | 90.6 | 15.2 | 91.8 | x | 5.4
CN1CCN(c2ccc([N+](=O)[O-])c(-n3nc(-c4ccccc4)c4ccccc4c3=O)c2)CC1 | i | 63.8 | 10.0 | 63.0 | -1.01 | 99.3*
Cc1ccc(CNC(=O)CNC(=S)N(Cc2ccccc2)Cc2cccnc2)cc1 | i | x | -16.7 | x | 0.15 | 96.6*
Cc1ccc(N(CC(=O)NC2CCC(C)CC2)S(=O)(=O)c2cccnc2)cc1 (stereo unspecified) | i | 94.8 | x | 88.6 | -0.25 | 67.0*
CC1=C(C(=O)Nc2ccccc2)C(c2ccncc2)C(C#N)=C(SCC(=O)NC2CC2)N1 (stereo unspecified) | i | 89.6 | x | 86.3 | 0.17 | 73.3*
CC(C)(C)NC(=O)C(Cc1ccccc1)NS(=O)(=O)c1cccc2nsnc12 (stereo unspecified) | + | 91.8 | -116.0 | 96.6 | -1.09 | 3.4
CCOc1ccc(S(=O)(=O)NCc2ccc(F)cc2)c2cccnc12 | i | 108.3 | -18.8 | 98.2 | 0.73 | 88.5*
O=C(O)c1nn(-c2cccc(Cl)c2)c(=O)cc1O | i | x | 17.6 | x | -0.33 | -4.6
O=C(Nc1cccc(S(=O)(=O)N2CCCC2)c1)c1ccc2c(=O)n3c(nc2c1)CCCCC3 | i | 25.1 | 24.1 | 26.9 | -0.2 | 82.4*
COc1ccc(NS(=O)(=O)c2cc(NC(=O)c3cnccn3)ccc2N2CCCC2)cc1 | i | 24.7 | 25.0 | 26.2 | x | 93.3*
C/C(=N\NC(=O)CNc1cccc(C)c1)c1ccc(Br)s1 | i | 87.6 | 17.2 | 79.0 | -0.21 | 57.1*
O=C(NCc1ccccc1)C(Cc1ccccc1)N1C(=O)C2C3CCC(C3)C2C1=O (stereo unspecified) | i | 103.0 | -16.7 | 85.5 | 0.23 | 0.4
O=C(NCCc1ccccc1)C(NS(=O)(=O)c1cccc2nsnc12)c1ccccc1 (stereo unspecified) | i | 84.3 | -66.7 | 87.8 | 0.03 | 4.2
COC(=O)c1c(C)[nH]c(C)c1-c1ccc(C)cc1 | i | 93.7 | 43.8 | 98.0 | x | 93.6*
SMILES | Autophagy HCS | PTEN del growth | INS promoter inh | bCat KO growth | Ins promoter up | Lmaj promast
CCOC(=O)c1sc(CS(=O)(=O)c2ccc(Cl)cc2)nc1C | x | x | x | x | -0.24 | x
O=C(CSc1nnc(-c2ccc(Br)cc2)n1C1CCCCC1)N1CCCC1 | i | 73.2 | -13.5 | 70.6 | x | 9.4
C/C(=N\NC(N)=S)c1ccc(-n2ccnc2)cc1 | x | x | x | x | 0.02 | x
Cc1ccccc1NC(=S)N/N=C/C(C)c1ccccc1 (stereo unspecified) | i | x | -7.1 | x | -0.23 | 96.6*
CCN(CC)S(=O)(=O)c1cc(NS(=O)(=O)c2cccc(Cl)c2)ccc1C | i | 102.3 | -74.1 | 92.3 | -0.66 | 65.0*
O=C(Nc1cccc2ccccc12)N1CCN(Cc2ccccc2)CC1 | i | 60.2 | x | 57.0 | -1.36 | 2.5
Cc1cc(C)nc(NC(=O)c2c(-c3c(Cl)cccc3Cl)noc2C)n1 | i | 73.2 | -18.5 | 76.6 | x | 7.9
NS(=O)(=O)c1ccc(CCNC(=O)CSc2ccccc2)cc1 | i | 88.9 | 0.0 | 103.6 | 0.41 | -4.6
O=C(/C=C/c1ccccc1F)c1cccc([N+](=O)[O-])c1 | i | 2.6* | 50.0 | 3.2* | 0.28 | 28.8
